High-throughput results deposited in PubChem BioAssay by National Center for Advancing Translational Sciences (NCATS).
MCF10A rerep = induces DNA re-replication in MCF 10a normal breast cells | AID 624296 | MCF 10A DNA re-replication, Hoechst nuclear intensity, 48 h | 2.9% of 350,000 active | Potency, µM (top dose mostly 46.1 µM), inactives show top-dose activity, positive = re-replication, most hits filed as activators; note: potency is the fitted concentration of half-maximal effect; % of control where 0% means no effect; nearly all actives have a fitted effect of over 50% in size
uPA surface inh = blocks generation of uPA at the cell surface; 0.31% of 330,000 active; AID 540303; cell surface uPA generation assay, qHTS; Potency, µM (top dose mostly 38.3 µM), without a hit: at the top dose activity change, negative = inhibition, hits mostly inhibitors; active = well fitted inhibition curve with a large enough effect; inconclusive = small, poorly fitted or top-dose-only effect; inactive = no such curve, though single readings can be large or run the other way; tested in mouse RAW 264.7 cells; note: potency is the fitted concentration of half-maximal effect; % is set by controls: 0 for no effect and ±100 for the full control effect; nearly all actives have a fitted effect of over 55% in size
Giardia killer = Giardia lamblia killing. Giardia lamblia trophozoite viability. activity change, % at 7.66 µM, hits read low. 0.15% of 340,000 active. AID 540267; in the data active = activity change below about -80%; inconclusive = between about -30% and that limit;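 note: parasites exposed to compound for two days anaerobically before the ATP read; % is set by controls: 0 for no effect and ±100 for the full control effect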
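Luminescent ATP signal served as the viability read-out, measured 15-30 min after adding ATP detection reagent to trophozoites that had been incubated with compounds for 48 hrs at 37 deg C anaerobically at 100 cells/well.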
SW480 rereplic = inducers of DNA re-replication in SW480 colon cancer cells | Potency, µM (doses to about 46.1 µM), for inactives: at the highest dose re-replication activation, actives largely listed as activators | SW480 DNA re-replication, Hoechst DNA content imaging, 48 h | 1.8% of 340,000 active | AID 624297; note: potency is the fitted concentration of half-maximal effect; % of control where 0% means no effect; nearly all actives have a fitted effect of over 55% in size
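Treated cells incubate 48 hr (37 C, 5% CO2), are stained 40 min with Hoechst, and nuclear fluorescence is enumerated; a rise in nuclei with high DNA signal marks re-replication.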
* = called active by the depositor; ? = inconclusive; / = no result shown; [ ] = another dose, or the depositor's remark. Shown are actives, neighbours in structure and some others; about 4.3% of the full set was active somewhere. Unless noted, calls come from the whole dose curve; as a rule, active = well fitted activation curve with a large enough effect; inconclusive = small, poorly fitted or top-dose-only effect; inactive = no such curve, though single readings can be large or run the other way.

SMILES	MCF10A rerep	uPA surface inh	Giardia killer	SW480 rereplic
CC(=O)N(c1ccccc1Cl)S(=O)(=O)c1ccc(Cl)cc1	-0.6%	/	2.1	-6.9%
CCc1ccc(N(C(=O)c2snc(C(N)=O)c2N)C(C(=O)NCC2CCCO2)c2cccs2)cc1 (configuration not stated)	18.4µM*	3.7%	5.3	?
Cc1nn(C)c(Cl)c1S(=O)(=O)N(Cc1ccco1)c1ncnc2nc[nH]c12	/	/	2.7	/
CCC(C)Sc1cccc(-c2nc3cc(C)ccn3c2NC2CCCCC2)c1 (configuration not stated)	18.4µM*	-2.4%	0.5	?
N#C/C(=N/Nc1ccc(OC(F)(F)F)cc1)C(N)=S	?	7.94µM*	1.1	-8.2%
COCCNc1nnc(Cc2ccc(Cl)cc2)c(=O)[nH]1	4.2%	?	37.2	4.3%
CCCCCCCc1ccc(-c2ccc(O)cc2)nc1	?	4.2%	-3.8	-3.4%
CCCNS(=O)(=O)c1cccc(C(=O)OCc2cc(=O)oc3cc(OC)ccc23)c1	7.31µM*	-15.4%	-7.9	?
COc1ccc(S(=O)(=O)NCC2CCCN(Cc3ccccc3Cl)C2)cc1 (configuration not stated)	23.1µM*	4.4%	12.1	-1.1%
COC(CNC(=O)C(=O)Nc1cc2c3c(c1)CC(=O)N3CCC2)OC	1.1%	0.6%	8.3	-2.9%
CCN(C[C@H]1N[C@@](Cc2ccccc2)(C(=O)OC)[C@H]2C(=O)N(C)C(=O)[C@@H]12)C(=O)c1ccc(F)cc1	0.82µM*	20.1%	14.0	-2.3%[9.22 µM]
CCC(=O)Nc1cccc(-c2ccc(N3CCC(C)CC3)nn2)c1	11.3%	?	-85.1*	-2.3%
O=C(/C=C/c1ccccc1)Nc1cccc(C(=O)NCCCCc2ccccc2)c1	?	?	10.6	1.8%
O=C(C1=C(O)C(=O)N(c2nc3ccc(Cl)cc3s2)C1c1ccco1)c1ccco1 (configuration not stated)	13µM*	?	?	-0.9%
CCCS(=O)(=O)c1nc(S(=O)(=O)c2ccc(C)cc2)c(N2CCC(C(N)=O)CC2)s1	-1.7%	0.1%	-2.4	?
COc1cccc(NC(=O)c2cc3c(=O)n4ccccc4nc3n(CC(C)C)c2=N)c1	-0.7%	10.6%	2.5	-4.8%
Cc1cc[n+]2cc(-c3cccc([N+](=O)[O-])c3)c(-c3cccc([N+](=O)[O-])c3)cc2c1	-1.6%	-0.3%	-9.6	2.59µM*
CC1C2CCC3C4CC=C5CC(N(C)C)CC[C@@]5(C)C4CC[C@@]32CN1C (some centres not stated)	-2.2%	/	/	0.6%
Cc1ccsc1/C=N\NC(=O)c1n[nH]c2c1CCC2	8.2µM*	-16.7%	-28.3	13µM*
O=c1[nH]cc(S(=O)(=O)N2CCCc3ccccc32)c(=O)[nH]1	-0.1%	2.2%	2.9	-5.7%
CO[C@]12C[C@@H](COC(=O)c3cncc(Br)c3)CN(C)[C@@H]1Cc1cn(C)c3cccc2c13	0.8%[9.22 µM]	/	/	-13.9%
CC1CCN(c2nnc(-c3ccccc3)c3ccccc23)CC1	11.2µM*	-4.7%	-8.2	0.9%
CCCC(=O)NC(c1ccccc1Cl)c1ccc2cccnc2c1O (configuration not stated)	?	-7.2%	13.7	?
CN1CCCN(S(=O)(=O)c2ccccc2)c2nc3ccccc3nc21	?	?	2.9	18.7%
CCOc1ccccc1NC(=O)c1nc[nH]c1C(=O)Nc1ccccc1OCC	?	3.6%	6.6	20.6µM*
SMILES	MCF10A rerep	uPA surface inh	Giardia killer	SW480 rereplic
CCN(C[C@H]1N[C@@](Cc2ccccc2)(C(=O)OC)[C@H]2C(=O)N(C)C(=O)[C@@H]12)C(=O)c1ccc(C(C)(C)C)cc1	-13.7%	9.2%	10.6	-0.9%[9.22 µM]
O=C(NC1CCCc2ccccc21)C1CCN(c2nnc(-n3cccc3)s2)CC1 (configuration not stated)	16.4µM*	?	-1.9	-1.0%
Cc1cc(C)c2nc(NNC(=O)c3ccc(S(=O)(=O)N4CC(C)CC(C)C4)cc3)sc2c1 (configuration not stated)	?	?	21.7	?
NC(N)=NCCN1CCCCCCC1	-6.3%[20.6 µM]	/	/	-3.5%[20.6 µM]
Cc1ccc(C2(C)NC(=O)N(CC(=O)N3c4ccccc4NC(=O)CC3C)C2=O)cc1 (configuration not stated)	2.0%	2.1%	8.9	?
CCN(CC)S(=O)(=O)c1ccc(N2CCc3cc(OC)c(OC)cc3C2)nc1	?	-8.2%	11.2	22.1%
CC(=O)NCCCNC(=S)NCCCN(Cc1ccc(Cl)cc1)c1ccc(Br)cn1	/	/	-3.3	/
C=CCN(C(=O)CSC1=NC(=O)CN1C(C)=O)c1nc(C)c(-c2ccccc2)s1	11.6µM*	-8.4%	-3.6	-109.5%
CS(=O)(=O)c1ccc(S(=O)CC(=O)OCc2ccccc2)c([N+](=O)[O-])c1 (configuration not stated)	4.11µM*	-10.9%	7.8	-39.9%
COc1cccc(-c2ccc(NC(=O)C3CCCN(Cc4cnn(C(C)C)c4)C3)cc2)c1 (configuration not stated)	18.4µM*	-4.1%	-7.8	?
